The full list was thinned out, with hits kept by preference.
Sfp PPTase inh: Sfp phosphopantetheinyl transferase inhibition; Biochemical Sfp PPTase activity, qHTS; Potency, µM, inactives show largest response in the series, negative = inhibition, usual class: inhibitors; 310,000 compounds, 3.5% hits; AID 1490;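 note: the enzyme is Sfp with the accession as filed and its product quenches rhodamine fluorescence; 0% = enzyme reaction without inhibitor and -100% = no enzyme wells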
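Fluorescence-quenching assay: 15 nM Sfp-PPTase preincubated 15 min at room temperature with compound, then 5 uM rhodamine-CoA and 12.5 uM BHQ-2-labelled YbbR peptide added. Fluorescence (ex 525/em 598 nm) read at start and after 30 min; difference gives rate.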
GRP78 ERSR act: inducers of ER stress response in human glioma cells; 420,000 compounds, 0.02% hits; Potency, µM, without a hit: at the highest dose activation, usual class: activators; AID 602332; U87-MG GRP78 promoter luciferase reporter, 16 h; note: series mostly up to about 76 µM; % of control where 0% means no effect; nearly all actives have a fitted effect of over 35% in size
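Stably transfected U87-MG glioma cells carrying a GRP78-based luciferase sensor; 16 h compound incubation. Luminescence end-point read 10 min after Bright-Glo addition at room temperature.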
VDR inh: vitamin D3 receptor (human) inhibition; AID 504847; VDR-SRC2-3 peptide fluorescence polarization, 2 h; P11473; Potency, µM, for the others: max response, negative = inhibition, actives largely listed as inhibitors; 400,000 compounds, 0.93% hits; note: % is set by controls: 0 for no effect and ±100 for the full control effect
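Two reagent solutions held at 4 deg C in the dark were dispensed, compounds pinned at 23 nl, and the mixture incubated 2 h at room temperature. Read-out: fluorescence polarization of VDR–SRC2-3 peptide binding.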
G9a inh: inhibitors of human histone lysine methyltransferase G9a; AID 504332; 350,000 compounds, 8.8% hits; G9a H3K9 monomethylation, AlphaScreen, 2 h; Q96KQ7; Potency, µM (doses to about 102 µM), inactives show at the highest dose activity, negative = inhibition, usual class: inhibitors; note: % is set by controls: 0 for no effect and ±100 for the full control effect; nearly all actives have a fitted effect of over 75% in size
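Step 1: enzyme (final 20 nM) with compound, 15 min RT. Step 2: substrate peptide 500 nM and SAM 20 uM, 2 h RT. Step 3: anti-H3K9me1 antibody and AlphaScreen beads, 10 min, then plate read.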
ALOX12 inh: inhibitors of human 12S-lipoxygenase ALOX12; purified 12hLO, xylenol orange hydroperoxide absorbance; Potency, µM (titrated, usually from 108 µM), inactives show top-dose activity change, negative = inhibition, actives largely listed as inhibitors; 580,000 compounds, 1.1% hits; AID 1671190; note: % is set by controls: 0 for no effect and ±100 for the full control effect
Target sequence (P18054 whole entry, looked up): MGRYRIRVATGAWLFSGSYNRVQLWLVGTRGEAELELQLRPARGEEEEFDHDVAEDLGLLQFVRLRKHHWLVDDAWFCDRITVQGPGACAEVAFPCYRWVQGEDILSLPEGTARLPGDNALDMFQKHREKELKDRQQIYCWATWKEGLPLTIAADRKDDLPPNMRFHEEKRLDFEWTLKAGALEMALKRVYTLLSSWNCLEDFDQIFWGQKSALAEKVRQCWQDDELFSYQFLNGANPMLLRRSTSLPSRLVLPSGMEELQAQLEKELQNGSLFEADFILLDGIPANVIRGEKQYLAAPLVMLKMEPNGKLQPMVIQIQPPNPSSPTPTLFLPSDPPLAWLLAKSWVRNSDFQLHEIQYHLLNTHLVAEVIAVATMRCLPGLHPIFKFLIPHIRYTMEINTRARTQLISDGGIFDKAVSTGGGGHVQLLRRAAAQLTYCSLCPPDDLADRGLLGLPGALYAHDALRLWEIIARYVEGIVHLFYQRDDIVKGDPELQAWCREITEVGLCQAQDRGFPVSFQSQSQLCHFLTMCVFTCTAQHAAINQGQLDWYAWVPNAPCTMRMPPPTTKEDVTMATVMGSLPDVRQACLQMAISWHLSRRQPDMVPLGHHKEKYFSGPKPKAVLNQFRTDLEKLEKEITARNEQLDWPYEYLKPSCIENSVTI
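Purified human 12hLO (150 nM final) in 25 mM Hepes, 0.01% Triton X-100, pH 7.0 was preincubated 15 min at room temperature with compound. Then 40 uM arachidonic acid was added, 30 min. Hydroperoxide was read by Fe-XO absorbance ratio 573/405 nm.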
An asterisk follows results filed as active; ? = inconclusive; nt = no result shown; [ ] = another dose, or the depositor's remark. Calls come from the whole dose curve; as a rule, active = well fitted curve in the direction sought with a large enough effect; inconclusive = small, poorly fitted or top-dose-only effect, or another doubt; inactive = no such curve, though single readings can be large; an effect the other way counts as inactive or inconclusive. Potency is the fitted concentration of half-maximal effect.

SMILES	Sfp PPTase inh	GRP78 ERSR act	VDR inh	G9a inh	ALOX12 inh
CCOC(=O)Cc1nnc(NC(=O)C(CC)Sc2nc(C)cc(=O)[nH]2)s1 (stereo not drawn)	1.6%	-3.3%	?	70.8µM*	-24.8%
COc1cccc(C(=O)/C=C/Nc2ccc(S(=O)(=O)Nc3cc(OC)nc(OC)n3)cc2)c1	-4.9%	2.2%	4.1%	79.4µM*	-28.2%
COCCOC(=O)C1=C(C)Nc2ncnn2C1c1ccccc1 (stereo not drawn)	-4.2%	-3.8%	-4.3%	-29.0%[59 µM]	-3.5%
Cc1ccc(NC(=S)/C(=C(\[O-])c2ccc(F)cc2)[n+]2ccccc2)cc1	44.7µM*	-6.7%	10.9%	12.6µM*	-21.0%
COc1ccc(N2CCN(C(=O)CSc3nc4c(c(=O)n(C)c(=O)n4C)n3C(C)C)CC2)cc1	10.8%	-3.7%	-2.0%	50.1µM*	15.1%
CN(C)C(=O)CCSc1ccc(F)cc1	nt	nt	nt	nt	1.4%
CCOc1ccc(NC(=O)Cn2ncc3ccccc3c2=O)cc1	nt	nt	nt	nt	-12.3%
COc1cc(Cl)c(C)cc1NC(=O)c1nc2ccccc2nc1N1CCCCC1	nt	nt	nt	nt	-1.0%
COc1ccc(-c2csc(NC(=S)NC(=O)c3cccs3)n2)cc1OC	31.6µM*	-2.0%	-4.5%	31.6µM*	-14.4%
O=C(O)Cn1c(P(=O)(O)c2ccccc2)nc2ccccc21	-27.6%	-6.2%	-5.5%	31.6µM*	?
Cc1ccc(/C=N/n2c(C3CCCCC3)n[nH]c2=S)o1	-29.1%	-3.8%	-5.6%	2µM*	?
CC(C)CCO	nt	nt	nt	nt	2.2%
O=C(CN1CCSCC1)N1CCc2[nH]c3ccc(Br)cc3c2C1	1.4%	nt	nt	?	nt
CN(c1nnc(N)s1)C1CCCCC1	3.5%	-2.9%	-22.0%	39.8µM*	17.9%[57.4 µM]
CCN(Cc1ccccc1)c1ccc(/C=N/NS(=O)(=O)c2cccc([N+](=O)[O-])c2)cc1	?	-3.0%	-2.6%	10µM*	?
CCOc1c(Cl)cc(C(=O)N(Cc2ccc(N(C)C)cc2)Cc2ccco2)cc1Cl	nt	nt	14.0%	?	-25.5%
CCC(C)c1ccc(C(C)NC(=S)NCc2ccc(F)cc2)cc1 (stereo not drawn)	24.4%	-5.6%	15.5%	47.3%	39.8µM*
CCc1ccc2c(c1)C1(NN=C(c3ccc(C)cc3)S1)C(=O)N2 (stereo not drawn)	-8.8%	?	-14.4%	28.2µM*	?
O=C(O)c1cc2ccccc2cn1	nt	0.1%	3.8%	nt	0.7%
CCNC(=S)NN=C1CCC(C(C)(C)C)CC1 (stereo not drawn)	50.1µM*	-4.7%	-15.6%	?	0.0%
Cc1ccc(CN(Cc2ccco2)C(=O)c2ccc(Cl)cc2Cl)cc1	nt	-4.3%	5.7%	3.4%[59 µM]	-25.4%
C(=N\N1CCN(C2c3ccccc3-c3ccccc32)CC1)/c1ccccn1	-22.1%	0.3%	-3.1%	47.7%[0.501 µM]	-5.0%
COc1cccc(C(=O)N2CCC(c3nn(-c4ccc(Cl)cc4)c(=O)[nH]3)CC2)c1	nt	nt	nt	nt	35.5µM*
COc1ccc(NC(=O)c2c(NCc3ccc(C)o3)sc3c2CCC(C)C3)c(OC)c1 (stereo not drawn)	nt	-3.4%	-12.2%	15.8µM*	?
COc1ccc(Cl)cc1C(=O)Nc1ccncc1	5.5%	-1.7%	-12.4%	?	5.3%
CC(C)c1cc(C(=O)Nc2ccc(Cl)cc2)nn1C1CCS(=O)(=O)C1 (stereo not drawn)	nt	nt	nt	nt	-1.5%
CCOc1cc2c(c3c1C(c1ccccc1)N(S(=O)(=O)c1ccc(C)cc1)C3)C(=O)C=CC2=O (stereo not drawn)	nt	-12.1%	nt	nt	1.12µM*
COc1ccc(/C(O)=C2/C(=O)C(=O)N(CCN(C)C)C2c2ccccn2)cc1OC (stereo not drawn)	?	-0.8%	0.6%	?	-12.0%

From PubChem BioAssay
